# According to PubChem BioAssay (NCATS):
# Where “and” joins values, the source holds several entries; their conditions need not be identical. Equal entries are not always repeated. Inconclusive results are not listed. Where a call stands in place of a potency, no number is given. Calls of active or inactive are those of the source. Unless noted, calls follow the shape of the dose curve; as a rule, active = well fitted curve in the direction sought with a large enough effect; inconclusive = small, poorly fitted or top-dose-only effect, or another doubt; inactive = no such curve, though single readings can be large; an effect the other way counts as inactive or inconclusive.
# How the values were obtained:
# [1] = qHTS Assay for Lipid Storage Modulators (AID 1519; calls by dose curve); conditions: Drosophila S3 cells, BODIPY lipid droplet/cell ratio, laser cytometry, cells loaded with oleic acid; for activity change, negative = inhibition: at 57.5 µM (top of the series)
# In short: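 Cells seeded at 5,000 per well were treated with compounds over a concentration series and loaded with oleic acid (400 uM, as added). Lipid droplet fluorescence (488 nm excitation, 500-530 nm channel) was read by laser-scanning cytometry and normalized to 20 uM Triacsin C.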
# [2] = biological target: DNA repair nuclease/redox regulator APEX1 (Homo sapiens) (UniProt P27695); assay: qHTS Validation Assay for Inhibitors of the Human Apurinic/apyrimidinic Endonuclease 1 (APE1) (AID 1705; also: potency is read from the fitted curve at half-maximal effect;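 as to activity change, negative = inhibition: TAMRA fluorescence gain over two minutes as APE1 cuts a quenched THF abasic duplex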); conditions: purified APE1 endonuclease activity, fluorescence, titration; series mostly up to 57.1 µM
# Sequence of DNA repair nuclease/redox regulator APEX1 (Homo sapiens) (P27695 whole entry, looked up): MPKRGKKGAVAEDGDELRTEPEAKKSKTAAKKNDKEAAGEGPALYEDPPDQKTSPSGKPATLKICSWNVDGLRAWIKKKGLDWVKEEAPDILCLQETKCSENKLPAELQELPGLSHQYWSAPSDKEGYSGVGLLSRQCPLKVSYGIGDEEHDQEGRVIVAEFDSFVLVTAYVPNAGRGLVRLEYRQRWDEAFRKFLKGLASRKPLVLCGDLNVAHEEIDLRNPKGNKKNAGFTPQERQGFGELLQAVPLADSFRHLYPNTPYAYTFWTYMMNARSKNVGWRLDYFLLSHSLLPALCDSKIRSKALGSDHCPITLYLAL
# In short: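 Activity read as rising fluorescence (598 nm emission, 525 nm excitation) from incision of a TAMRA/BHQ-2 duplex carrying a THF abasic site (50 nM). Compound and enzyme sat 15 min at RT before substrate start; signal change between first and third 60-s reads.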
# [3] = Counterscreen for APE1 Inhibitors: Fluorescent Dye Displacement Validation Assay (AID 1707); conditions: fluorescent dye displacement from DNA; series mostly up to 57.1 µM; also: potency is read from the fitted curve at half-maximal effect
# In short: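 Compounds are scored by their ability to displace Thiazole Orange (250 nM) from a 50 nM TAMRA-tagged duplex bearing a tetrahydrofuran abasic site. Buffer is 50 mM Tris-HCl pH7.5, 50mM NaCl, 2 mM MgCl2, 0.01% Tween-20.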
# [4] = biological target: Endonuclease 4 (Escherichia coli (strain K12)) (UniProt P0A6C1); assay: Counterscreen for APE1 Inhibitors: qHTS Validation Assay for Inhibitors of Endonuclease IV (AID 1708); also: potency is read from the fitted curve at half-maximal effect; conditions: E. coli endonuclease IV, DNA cleavage fluorescence; series mostly up to 57.1 µM
# In short: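 E. coli EndoIV at 2 nM final, preincubated 15 min at room temperature with compound, then 50 nM TAMRA/BHQ-2 THF abasic-site duplex added. Buffer: 50 mM Tris-HCl pH 7.5, 50 mM NaCl, 2 mM MgCl2, 1 mM DTT, 0.01% Tween-20. Kinetic fluorescence increase, third minus first read.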
# [5] = qHTS for differential inhibitors of proliferation of Plasmodium falciparum line 7G8 (AID 1815); conditions: Plasmodium falciparum 7G8 proliferation inhibition; series mostly up to 28.7 µM;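 also: parasite growth measured after three days of incubation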; also: potency is read from the fitted curve at half-maximal effect
# [6] = qHTS for differential inhibitors of proliferation of Plasmodium falciparum line GB4 (AID 1816); conditions: Potency: Plasmodium falciparum GB4 proliferation inhibition; series mostly up to 28.7 µM;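 also: parasite growth measured after 72 h incubation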; also: potency is read from the fitted curve at half-maximal effect
# [7] = qHTS for differential inhibitors of proliferation of Plasmodium falciparum line D10 (AID 1877); conditions: series mostly up to 28.7 µM;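 also: parasites grown with compound for 72 h before DNA staining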; also: potency is read from the fitted curve at half-maximal effect
# [8] = qHTS for differential inhibitors of proliferation of Plasmodium falciparum line Dd2 (AID 1882); conditions: Potency: Plasmodium falciparum Dd2 proliferation inhibition; series mostly up to 28.7 µM; also: nearly all actives have a fitted effect of over 65% in size; also: potency is read from the fitted curve at half-maximal effect
# In short: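 Dd2-infected erythrocytes (0.3% parasitemia, 2.5% hematocrit final) incubated with compound 72 h at 37 C, 5% CO2; lysed with saponin/Triton buffer containing SYBR Green I, incubated overnight in the dark, then read by fluorescence (485/535 nm). Normalized to 0.29 uM artemisinin and DMSO.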
# [9] = qHTS for differential inhibitors of proliferation of Plasmodium falciparum line W2 (AID 1883); conditions: Potency: Plasmodium falciparum W2 proliferation inhibition; series mostly up to 28.7 µM;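 also: parasites grown with compound for 72 h before lysis and staining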; also: potency is read from the fitted curve at half-maximal effect
# [10] = qHTS for differential inhibitors of proliferation of Plasmodium falciparum line 3D7 (AID 1876); also: potency is read from the fitted curve at half-maximal effect; conditions: P. falciparum 3D7 proliferation inhibition; series mostly up to 28.7 µM
# [11] = measured here: cell count channel max response
# [12] = measured here: lipid channel max response
SMILES,"activity change, negative = inhibition [1]","max response [1, 11]","max response [1, 12]",Potency [2],Potency [3],Potency [4],Potency [5],Potency [6],Potency [7],Potency [8],Potency [9],Potency [10]
c1ccc2c(N3CCNCC3)cccc2c1,-1.92% (inactive),39.8%,34.6%,inactive,inactive,inactive,12.6 µM (active),12.6 µM (active),10 µM (active),11.2 µM (active),7.94 µM (active),–
CCS(=O)(=O)Nc1cccc(C(=C2CCCCC2)c2cnc[nH]2)c1,1.44% (inactive),56.8%,58%,inactive,inactive,–,7.08 µM (active),12.6 µM (active),14.1 µM (active),10 µM (active),8.91 µM (active),11.2 µM (active)
CN(N=O)c1ccc(O)c(O)c1,-1.9% (inactive),-25.4%,-24.9%,0.501 µM (active),14.1 µM (active),8.91 µM (active),inactive,–,inactive,inactive,–,inactive
Nc1ccc(CCN2CCN(c3cccc(C(F)(F)F)c3)CC2)cc1,2.29% (inactive),-6.99%,-6.09%,inactive,inactive,–,7.94 µM (active),–,–,inactive,10 µM (active),inactive
COc1ccc(CNC(=O)/C=C/c2ccc3[nH]cc(CCN(C)C)c3c2)cc1,-4.95% (inactive),-78.1%,-80.1%,inactive,inactive,–,11.2 µM (active),11.2 µM (active),11.2 µM (active),–,8.91 µM (active),8.91 µM (active)
CN1CCc2cccc(Cl)c2CC1,0.882% (inactive),-8.27%,-8.1%,inactive,inactive,inactive,inactive,–,inactive,inactive,–,inactive
NC(N)=Nc1ccc2[nH]c3c(c2c1)C[C@@]1(O)[C@H]2Cc4ccc(O)c5c4[C@@]1(CCN2CC1CC1)[C@H]3O5,-5.63% (inactive),-1.13%,-6.88%,inactive,inactive,inactive,inactive,–,–,inactive,–,inactive
OC1CCCCC1N1CCC(c2ccccc2)CC1 (stereo not given),6.18% (inactive),4.61%,12.5%,–,inactive,inactive,–,–,inactive,inactive,10 µM (active),inactive
NNC(=O)c1ccc(O)cc1,0.0246% (inactive),-17.6%,-15.4%,inactive,inactive,–,inactive,inactive,inactive,inactive,inactive,inactive
C[N+](C)(C)CC#CCOC(=O)Nc1cccc(Cl)c1,-0.494% (inactive),-7.08%,-8.94%,inactive,inactive,–,–,–,11.2 µM (active),inactive,12.6 µM (active),12.6 µM (active)
COc1ccc2[nH]c3c(c2c1)CCNC3,-0.655% (inactive),-42.9%,-46.2%,inactive,inactive,inactive,inactive,–,inactive,inactive,–,inactive
CN1CCC(c2c[nH]c3ccc(O)cc23)CC1,2.83% (inactive) and 0.677% (inactive),19.5% and 47.8%,24% and 52.3%,inactive,inactive,–,–,–,–,inactive,8.91 µM (active),10 µM (active)
NCC(O)c1cc(O)c(O)cc1F (stereo not given),-0.0544% (inactive),-35.5%,-39.7%,35.5 µM (active),inactive,inactive,–,inactive,inactive,inactive,–,inactive
CC(N)Cc1c[nH]c2ccc(OCc3cccs3)cc12 (stereo not given),-0.884% (inactive),-45.6%,-46.5%,inactive,inactive,–,7.94 µM (active),7.94 µM (active),–,–,7.94 µM (active),10 µM (active)
NCCc1c[nH]c2ccc(C(N)=O)cc12,-0.884% (inactive),2.92%,1.87%,inactive,inactive,–,inactive,inactive,inactive,inactive,–,inactive
NC(=O)c1ccc(OCC(O)CN2CC=C(c3ccc(F)cc3)CC2)cc1 (stereo not given),-3.69% (inactive),-43.3%,-42.5%,inactive,inactive,inactive,–,10 µM (active),–,–,7.94 µM (active),11.2 µM (active)
CC(N)[C@H](O)c1ccc(O)c(O)c1 (stereo not given in full),0.659% (inactive),1.77%,2.21%,–,inactive,inactive,inactive,inactive,inactive,inactive,–,inactive
Clc1cc(I)cc(Cl)c1NC1=NCCN1,0.0728% (inactive),-25.7%,-24.3%,inactive,inactive,–,–,–,–,inactive,14.1 µM (active),–
C[N+](C)(C)CC#CCN1CCCC1=O,1.94% (inactive),5.23%,8.27%,–,inactive,–,–,inactive,inactive,inactive,–,inactive
C[N+]1(C)CCN(c2ccccc2)CC1,1.07% (inactive),-21.1%,-16.2%,inactive,inactive,inactive,inactive,inactive,inactive,inactive,–,–
Ic1ccccc1CNC1C2CCN(CC2)C1C(c1ccccc1)c1ccccc1 (stereo not given),–,–,–,inactive,inactive,inactive,7.08 µM (active),5.01 µM (active),11.2 µM (active),3.16 µM (active),1.41 µM (active),5.01 µM (active)
NCCCP(=O)(O)O,–,–,–,inactive,inactive,inactive,inactive,inactive,inactive,inactive,inactive,inactive

SMILES,"activity change, negative = inhibition [1]","max response [1, 11]","max response [1, 12]",Potency [2],Potency [3],Potency [4],Potency [5],Potency [6],Potency [7],Potency [8],Potency [9],Potency [10]
CC(=O)c1c(O)c(C)c(O)c(Cc2c(O)c3c(c(C(=O)/C=C/c4ccccc4)c2O)OC(C)(C)C=C3)c1O,–,–,–,inactive,2.24 µM (active),inactive,3.16 µM (active),3.16 µM (active),10 µM (active),7.94 µM (active),3.55 µM (active),3.98 µM (active)
CCOC(=O)c1ncn2c1[C@@H]1CCCN1C(=O)c1cc(OC)ccc1-2,–,–,–,inactive,inactive,inactive,7.94 µM (active),inactive,inactive,inactive,–,inactive
C=CCN1CC[C@]23c4c5ccc(O)c4O[C@@H]2/C(=N/N=C2\CC[C@@]4(O)C6Cc7ccc(O)c8c7[C@@]4(CCN6CC=C)[C@@H]2O8)CC[C@@]3(O)C1C5,–,–,–,inactive,inactive,inactive,2.51 µM (active),3.16 µM (active),2.82 µM (active),8.91 µM (active),2.51 µM (active),2.24 µM (active)
N[C@@H](CCl)C(=O)O,–,–,–,inactive,inactive,inactive,inactive,inactive,inactive,inactive,–,inactive
CC(=O)NBr,–,–,–,inactive,inactive,inactive,inactive,inactive,inactive,inactive,inactive,inactive
NCCc1ccc(S(=O)(=O)F)cc1,–,–,–,inactive,inactive,inactive,inactive,inactive,inactive,inactive,–,inactive
C[C@]12Cc3cn4c(nc3C=C1CCC1C2CC[C@@]2(C)[C@H]1CC[C@@]2(O)C#N)nc1ccccc14 (stereo not given in full),–,–,–,inactive,inactive,inactive,1.26 µM (active),3.16 µM (active),5.01 µM (active),3.55 µM (active),2.82 µM (active),2.82 µM (active)
CCN(CC)c1ncnc2c1ncn2[C@@H]1O[C@H](COP(=O)(O)OP(=O)(O)C(Br)(Br)P(=O)(O)O)[C@@H](O)[C@H]1O,–,–,–,inactive,inactive,inactive,inactive,inactive,inactive,inactive,inactive,inactive
NC(C(=O)O)c1cc(=O)[nH]o1 (stereo not given),–,–,–,inactive,inactive,inactive,inactive,inactive,inactive,inactive,inactive,inactive
Cc1o[nH]c(=O)c1CC(N)C(=O)O (stereo not given),–,–,–,inactive,inactive,inactive,inactive,inactive,inactive,inactive,inactive,inactive
C[C@H](Cc1ccc2c(c1)OC(C(=O)O)(C(=O)O)O2)NC[C@H](O)c1cccc(Cl)c1,–,–,–,inactive,inactive,inactive,inactive,inactive,inactive,inactive,inactive,inactive
CC(C)(C)c1cc(C=C(C#N)C#N)cc(C(C)(C)C)c1O,–,–,–,inactive,inactive,inactive,1.12 µM (active),0.891 µM (active),1.12 µM (active),0.891 µM (active),0.355 µM (active),0.708 µM (active)
C[C@@H]1O[C@H](C[N+](C)(C)C)CS1,–,–,–,inactive,inactive,inactive,inactive,inactive,inactive,inactive,inactive,inactive
CCCN1CCCC2Cc3[nH]ncc3CC21 (stereo not given),–,–,–,inactive,inactive,inactive,inactive,inactive,inactive,inactive,–,inactive
C=CCN1C[C@@H](C)N([C@H](c2ccc(C(=O)N(CC)CC)cc2)c2cccc(OC)c2)C[C@@H]1C,–,–,–,inactive,inactive,inactive,2.82 µM (active),3.98 µM (active),7.08 µM (active),8.91 µM (active),3.16 µM (active),3.16 µM (active)
NC(=O)CI,–,–,–,inactive,inactive,inactive,inactive,inactive,inactive,inactive,inactive,inactive
NC(=O)COc1c(F)cc(SCCNS(=O)(=O)c2ccccc2)cc1F,–,–,–,inactive,inactive,inactive,inactive,inactive,inactive,inactive,–,inactive
C[Se]C[C@H](N)C(=O)O,–,–,–,inactive,inactive,inactive,inactive,inactive,inactive,inactive,inactive,inactive
C[N+](C)(C)CCOC(=O)CBr,–,–,–,inactive,inactive,inactive,inactive,inactive,inactive,inactive,inactive,inactive
NC(Cc1ccc(N(CCCl)CCCl)cc1)C(=O)O (stereo not given),–,–,–,inactive,inactive,inactive,10 µM (active),11.2 µM (active),12.6 µM (active),–,10 µM (active),10 µM (active)
N#CC(C#N)=Cc1cc(O)c(O)c(O)c1,–,–,–,inactive,inactive,inactive,6.31 µM (active),10 µM (active),12.6 µM (active),–,7.94 µM (active),12.6 µM (active)
